Experimental data published in PubChem BioAssay AID1159580 (chemical genetic matrix, 2015).
Out of some 5,500 compounds screened, about 2,000 (36%) were called active. Another 18% or so got no clear call; they are omitted. Rule as the data show it: active = normalized growth mostly below about 0.91 (no sharp cut-off); inconclusive = no clear call, values can overlap the other calls; inactive = mostly above about 0.92. The list shows a part of the results. Where a SMILES comes first, the peptide text is derived from it. [ ]: non-standard residue; d: D form. Orn = NCCC[CH](N)C(=O)O

Assay: chemical genetic growth profiling, strain panel (AID 1159580);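 also: tested at 20 µM; growth read once vehicle control cultures reached saturation at 30 °C; 1 = growth at the plate median or of vehicle wells; lower values mean less growth of the strain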
Settings: growth OD

Measured: normalized growth

CC(C)CC1NC(=O)C(CCCN)NC(=O)C(C(C)C)NC(=O)C2CCCN2C(=O)C(Cc2ccccc2)NC(=O)C(CC(C)C)NC(=O)C(CCCN)NC(=O)C(C(C)C)NC(=O)C2CCCN2C(=O)C(Cc2ccccc2)NC1=O (stereo unspecified) (cyclo(FPV[Orn]LFPV[Orn]L); configuration not given here)
inactive: S. cerevisiae deletion strains, locus YKL160W, strain elf1, stronger effect = lower value 1.02 | S. cerevisiae deletion strains, locus YKL190W, strain CNB1, stronger effect = lower value 1.02 | S. cerevisiae deletion strains, locus YKR026C, strain gcn3, stronger effect = lower value 1.04 | S. cerevisiae deletion strains, locus YKR091W, strain srl3, stronger effect = lower value 1.02 | S. cerevisiae deletion strains, locus YLL001W, strain dnm1, stronger effect = lower value 1.03 | S. cerevisiae deletion strains, locus YLL026W, stronger effect = lower value 1.02 | S. cerevisiae deletion strains, locus YLL041C, strain sdh2, stronger effect = lower value 1.02 | S. cerevisiae deletion strains, locus YLR027C, strain aat2, stronger effect = lower value 1.01 | S. cerevisiae deletion strains, locus YLR058C, strain SHM2, stronger effect = lower value 1 | S. cerevisiae deletion strains, locus YLR102C, strain apc9, stronger effect = lower value 1.01 | S. cerevisiae deletion strains, locus YLR113W, strain HOG1, stronger effect = lower value 0.971 | S. cerevisiae deletion strains, locus YLR221C, strain rsa3, stronger effect = lower value 1.04 | S. cerevisiae deletion strains, locus YLR258W, strain gsy2, stronger effect = lower value 1.04 | S. cerevisiae deletion strains, locus YLR268W, strain sec22, stronger effect = lower value 0.989 | S. cerevisiae deletion strains, locus YLR320W, strain mms22, stronger effect = lower value 1.02 | S. cerevisiae deletion strains, locus YLR330W, strain CHS5, stronger effect = lower value 1.01 | S. cerevisiae deletion strains, locus YLR342W, strain FKS1 (second series), stronger effect = lower value 0.857 | S. cerevisiae deletion strains, locus YLR342W, strain FKS1, stronger effect = lower value 1.02 | S. cerevisiae deletion strains, locus YLR357W, strain rsc2, stronger effect = lower value 0.968 | S. cerevisiae deletion strains, locus YLR370C, strain arc18, stronger effect = lower value 0.927 | S. cerevisiae deletion strains, locus YLR371W, strain rom2, stronger effect = lower value 1.01 | S. cerevisiae deletion strains, locus YLR384C, strain iki3, stronger effect = lower value 1.03 | S. cerevisiae deletion strains, locus YLR418C, strain cdc73, stronger effect = lower value 0.932 | S. cerevisiae deletion strains, locus YML016C, strain PPZ1, stronger effect = lower value 1.01 | S. cerevisiae deletion strains, locus YML032C, strain rad52, stronger effect = lower value 0.989 | S. cerevisiae deletion strains, locus YML120C, strain ndi1, stronger effect = lower value 1.02 | S. cerevisiae deletion strains, locus YML124C, strain tub3, stronger effect = lower value 1 | S. cerevisiae deletion strains, locus YMR058W, strain fet3, stronger effect = lower value 1.03 | S. cerevisiae deletion strains, locus YMR078C, strain ctf18, stronger effect = lower value 1.01 | S. cerevisiae deletion strains, locus YMR125W, strain sto1, stronger effect = lower value 0.999 | S. cerevisiae deletion strains, locus YMR129W, stronger effect = lower value 1.02 | S. cerevisiae deletion strains, locus YMR205C, strain PFK2, stronger effect = lower value 1.02 | S. cerevisiae deletion strains, locus YMR223W, strain ubp8, stronger effect = lower value 0.978 | S. cerevisiae deletion strains, locus YMR263W, strain SAP30, stronger effect = lower value 1 | S. cerevisiae deletion strains, locus YMR307W, strain GAS1, stronger effect = lower value 0.833 | S. cerevisiae deletion strains, locus YNL067W, strain RPL9B, stronger effect = lower value 0.994 | S. cerevisiae deletion strains, locus YNL071W, strain lat1, stronger effect = lower value 1.03 | S. cerevisiae deletion strains, locus YNL128W, strain TEP1, stronger effect = lower value 1.03 | S. cerevisiae deletion strains, locus YNL153C, strain GIM3, stronger effect = lower value 1 | S. cerevisiae deletion strains, locus YNL183C, strain NPR1, stronger effect = lower value 0.948 | S. cerevisiae deletion strains, locus YNL209W, strain ssb2, stronger effect = lower value 1.01 | S. cerevisiae deletion strains, locus YNL233W, strain BNI4, stronger effect = lower value 0.982 | S. cerevisiae deletion strains, locus YNL248C, strain rpa49, stronger effect = lower value 1.03 | S. cerevisiae deletion strains, locus YNL250W, strain rad50, stronger effect = lower value 0.998 | S. cerevisiae deletion strains, locus YNL271C, strain bni1, stronger effect = lower value 0.995 | S. cerevisiae deletion strains, locus YNL298W, strain CLA4, stronger effect = lower value 0.967 | S. cerevisiae deletion strains, locus YNL307C, strain MCK1, stronger effect = lower value 0.991 | S. cerevisiae deletion strains, locus YNL322C, strain KRE1 (second series), stronger effect = lower value 1.06 | S. cerevisiae deletion strains, locus YNL322C, strain KRE1, stronger effect = lower value 1.01 | S. cerevisiae deletion strains, locus YNR049C, strain mso1, stronger effect = lower value 1.04 | S. cerevisiae deletion strains, locus YNR052C, strain pop2, stronger effect = lower value 0.984 | S. cerevisiae deletion strains, locus YOL012C, strain htz1 0.807 | S. cerevisiae deletion strains, locus YOL147C, strain pex11, stronger effect = lower value 1.01 | S. cerevisiae deletion strains, locus YOR001W, strain rrp6, stronger effect = lower value 1 | S. cerevisiae deletion strains, locus YOR061W, strain CKA2, stronger effect = lower value 1 | S. cerevisiae deletion strains, locus YOR069W, strain VPS5, stronger effect = lower value 1 | S. cerevisiae deletion strains, locus YOR070C, strain gyp1, stronger effect = lower value 1.03 | S. cerevisiae deletion strains, locus YOR080W, strain dia2, stronger effect = lower value 1.05 | S. cerevisiae deletion strains, locus YOR083W, strain WHI5, stronger effect = lower value 1.01 | S. cerevisiae deletion strains, locus YOR106W, strain vam3, stronger effect = lower value 1.01 | S. cerevisiae deletion strains, locus YOR136W, strain idh2, stronger effect = lower value 1 | S. cerevisiae deletion strains, locus YOR144C, strain elg1, stronger effect = lower value 1 | S. cerevisiae deletion strains, locus YOR184W, strain ser1, stronger effect = lower value 0.987 | S. cerevisiae deletion strains, locus YOR231W, strain MKK1, stronger effect = lower value 0.983 | S. cerevisiae deletion strains, locus YOR265W, strain rbl2, stronger effect = lower value 1.03 | S. cerevisiae deletion strains, locus YOR290C, strain snf2, stronger effect = lower value 0.973 | S. cerevisiae deletion strains, locus YOR316C, strain cot1, stronger effect = lower value 1.01 | S. cerevisiae deletion strains, locus YPL055C, strain LGE1, stronger effect = lower value 0.985 | S. cerevisiae deletion strains, locus YPL078C, strain atp4, stronger effect = lower value 1.02 | S. cerevisiae deletion strains, locus YPL106C, strain sse1, stronger effect = lower value 0.995 | S. cerevisiae deletion strains, locus YPL240C, strain hsp82, stronger effect = lower value 1.03 | S. cerevisiae deletion strains, locus YPL241C, strain CIN2, stronger effect = lower value 1.01 | S. cerevisiae deletion strains, locus YPL256C, strain CLN2, stronger effect = lower value 0.97 | S. cerevisiae deletion strains, locus YPR119W, strain clb2, stronger effect = lower value 1 | S. cerevisiae deletion strains, locus YPR141C, strain kar3, stronger effect = lower value 0.997 | S. cerevisiae deletion strains, locus YPR163C, strain tif3, stronger effect = lower value 0.953 | S. cerevisiae deletion strains, locus YPR167C, strain met16, stronger effect = lower value 1.01 | S. cerevisiae deletion strains, strain wtn01, stronger effect = lower value 0.988 | S. cerevisiae strains, strain wild type, stronger effect = lower value 1.04
active: S. cerevisiae deletion strains, locus YKL009W, strain mrt4, stronger effect = lower value 1.4 [resistant] | S. cerevisiae deletion strains, locus YKL068W, stronger effect = lower value 1.25 [resistant] | S. cerevisiae deletion strains, locus YKL085W, strain MDH1 (second series), stronger effect = lower value 1.11 [resistant] | S. cerevisiae deletion strains, locus YKL085W, strain MDH1, stronger effect = lower value 1.11 [resistant] | S. cerevisiae deletion strains, locus YKR001C, strain vps1, stronger effect = lower value 0.236 | S. cerevisiae deletion strains, locus YLR039C, strain RIC1, stronger effect = lower value 0.328 | S. cerevisiae deletion strains, locus YLR262C, strain YPT6 (second series), stronger effect = lower value 0.293 | S. cerevisiae deletion strains, locus YLR262C, strain YPT6, stronger effect = lower value 0.285 | S. cerevisiae deletion strains, locus YMR231W, strain pep5, stronger effect = lower value 0.324 | S. cerevisiae deletion strains, locus YOL006C, strain TOP1, stronger effect = lower value 0.122 | S. cerevisiae deletion strains, locus YOR270C, strain vph1, stronger effect = lower value 0.468 | S. cerevisiae deletion strains, locus YPL051W, strain arl3, stronger effect = lower value 0.7
